# Results published in doi:10.1101/2024.03.05.583629.
# Target: pT7_6His-AlfaTag-HOXD13 (human, UniProt P35453 263-343)
# Experiment: PADIT-seq
# Details: dsDNA, one strand shown
# Sequence of pT7_6His-AlfaTag-HOXD13 (P35453 263-343): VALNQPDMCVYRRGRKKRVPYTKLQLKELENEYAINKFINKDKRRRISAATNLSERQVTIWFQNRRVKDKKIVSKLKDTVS
row,Sequence,binding signal
1,CTCGAGGATATCAAGATCTGGCCTCGGCTCCGTAAAAGGAACCTCTAGCTAGCCGACTCACTATAGGGATAATCGCCCTGAGCAAAGACC,1.22 ± 0.0847 log2FC
2,CTCGAGGATATCAAGATCTGGCCTCGGCGCGTACGCGGGAACCTCTAGCTAGCCGACTCACTATAGGGATAATCGCCCTGAGCAAAGACC,-1.05 ± 0.139 log2FC
3,CTCGAGGATATCAAGATCTGGCCTCGGCACCCTAAAAGGAACCTCTAGCTAGCCGACTCACTATAGGGATAATCGCCCTGAGCAAAGACC,0.642 ± 0.0968 log2FC
4,CTCGAGGATATCAAGATCTGGCCTCGGCCACCTAAAAGGAACCTCTAGCTAGCCGACTCACTATAGGGATAATCGCCCTGAGCAAAGACC,-0.327 ± 0.133 log2FC
5,CTCGAGGATATCAAGATCTGGCCTCGGCCCGGTAAAAGGAACCTCTAGCTAGCCGACTCACTATAGGGATAATCGCCCTGAGCAAAGACC,0.409 ± 0.0951 log2FC
6,CTCGAGGATATCAAGATCTGGCCTCGGCCGCGTAAAAGGAACCTCTAGCTAGCCGACTCACTATAGGGATAATCGCCCTGAGCAAAGACC,1.44 ± 0.0853 log2FC
7,CTCGAGGATATCAAGATCTGGCCTCGGCGCCTTAAAAGGAACCTCTAGCTAGCCGACTCACTATAGGGATAATCGCCCTGAGCAAAGACC,0.578 ± 0.0742 log2FC
8,CTCGAGGATATCAAGATCTGGCCTCGGCATTTTAACAGGAACCTCTAGCTAGCCGACTCACTATAGGGATAATCGCCCTGAGCAAAGACC,2.07 ± 0.0923 log2FC
9,CTCGAGGATATCAAGATCTGGCCTCGGCTTTTTATTAGGAACCTCTAGCTAGCCGACTCACTATAGGGATAATCGCCCTGAGCAAAGACC,3.3 ± 0.0796 log2FC
10,CTCGAGGATATCAAGATCTGGCCTCGGCGCCATAAAAGGAACCTCTAGCTAGCCGACTCACTATAGGGATAATCGCCCTGAGCAAAGACC,2.57 ± 0.0659 log2FC
11,CTCGAGGATATCAAGATCTGGCCTCGGCGTTTTAGATGGAACCTCTAGCTAGCCGACTCACTATAGGGATAATCGCCCTGAGCAAAGACC,0.145 ± 0.106 log2FC
12,CTCGAGGATATCAAGATCTGGCCTCGGCATTTTAGCCGGAACCTCTAGCTAGCCGACTCACTATAGGGATAATCGCCCTGAGCAAAGACC,-0.535 ± 0.111 log2FC
13,CTCGAGGATATCAAGATCTGGCCTCGGCGTTTTACGTGGAACCTCTAGCTAGCCGACTCACTATAGGGATAATCGCCCTGAGCAAAGACC,2.36 ± 0.0852 log2FC
14,CTCGAGGATATCAAGATCTGGCCTCGGCAGTCTAAAAGGAACCTCTAGCTAGCCGACTCACTATAGGGATAATCGCCCTGAGCAAAGACC,-0.665 ± 0.0999 log2FC
15,CTCGAGGATATCAAGATCTGGCCTCGGCACTTGGGCGGGAACCTCTAGCTAGCCGACTCACTATAGGGATAATCGCCCTGAGCAAAGACC,-1.04 ± 0.114 log2FC
16,CTCGAGGATATCAAGATCTGGCCTCGGCCATGTAAAAGGAACCTCTAGCTAGCCGACTCACTATAGGGATAATCGCCCTGAGCAAAGACC,1.41 ± 0.0975 log2FC
17,CTCGAGGATATCAAGATCTGGCCTCGGCCTTTTATTAGGAACCTCTAGCTAGCCGACTCACTATAGGGATAATCGCCCTGAGCAAAGACC,3.32 ± 0.0849 log2FC
18,CTCGAGGATATCAAGATCTGGCCTCGGCCGCTGACGCGGAACCTCTAGCTAGCCGACTCACTATAGGGATAATCGCCCTGAGCAAAGACC,-0.995 ± 0.158 log2FC
19,CTCGAGGATATCAAGATCTGGCCTCGGCATTTTAGGCGGAACCTCTAGCTAGCCGACTCACTATAGGGATAATCGCCCTGAGCAAAGACC,-0.396 ± 0.116 log2FC
20,CTCGAGGATATCAAGATCTGGCCTCGGCGGACCACGCGGAACCTCTAGCTAGCCGACTCACTATAGGGATAATCGCCCTGAGCAAAGACC,-0.846 ± 0.11 log2FC

row,Sequence,binding signal
1,CTCGAGGATATCAAGATCTGGCCTCGGCCTTTTAAGAGGAACCTCTAGCTAGCCGACTCACTATAGGGATAATCGCCCTGAGCAAAGACC,2.52 ± 0.0827 log2FC
2,CTCGAGGATATCAAGATCTGGCCTCGGCGCGCATGCGGGAACCTCTAGCTAGCCGACTCACTATAGGGATAATCGCCCTGAGCAAAGACC,-0.957 ± 0.123 log2FC
3,CTCGAGGATATCAAGATCTGGCCTCGGCGTTTTAGCGGGAACCTCTAGCTAGCCGACTCACTATAGGGATAATCGCCCTGAGCAAAGACC,-0.00405 ± 0.124 log2FC
4,CTCGAGGATATCAAGATCTGGCCTCGGCAGTCCACGCGGAACCTCTAGCTAGCCGACTCACTATAGGGATAATCGCCCTGAGCAAAGACC,-0.993 ± 0.114 log2FC
5,CTCGAGGATATCAAGATCTGGCCTCGGCGCGGAAGCGGGAACCTCTAGCTAGCCGACTCACTATAGGGATAATCGCCCTGAGCAAAGACC,-0.566 ± 0.121 log2FC
6,CTCGAGGATATCAAGATCTGGCCTCGGCCTGATAAAAGGAACCTCTAGCTAGCCGACTCACTATAGGGATAATCGCCCTGAGCAAAGACC,1.73 ± 0.0914 log2FC
7,CTCGAGGATATCAAGATCTGGCCTCGGCTCCTTAAAAGGAACCTCTAGCTAGCCGACTCACTATAGGGATAATCGCCCTGAGCAAAGACC,1.08 ± 0.104 log2FC
8,CTCGAGGATATCAAGATCTGGCCTCGGCATTTTACAAGGAACCTCTAGCTAGCCGACTCACTATAGGGATAATCGCCCTGAGCAAAGACC,3.41 ± 0.0871 log2FC
9,CTCGAGGATATCAAGATCTGGCCTCGGCCGCCCAGAGGGAACCTCTAGCTAGCCGACTCACTATAGGGATAATCGCCCTGAGCAAAGACC,-1.03 ± 0.139 log2FC
10,CTCGAGGATATCAAGATCTGGCCTCGGCTTTTTATCTGGAACCTCTAGCTAGCCGACTCACTATAGGGATAATCGCCCTGAGCAAAGACC,0.754 ± 0.104 log2FC
11,CTCGAGGATATCAAGATCTGGCCTCGGCTTGATAAAAGGAACCTCTAGCTAGCCGACTCACTATAGGGATAATCGCCCTGAGCAAAGACC,0.619 ± 0.0899 log2FC
12,CTCGAGGATATCAAGATCTGGCCTCGGCCTTTTAATAGGAACCTCTAGCTAGCCGACTCACTATAGGGATAATCGCCCTGAGCAAAGACC,2.68 ± 0.0826 log2FC
13,CTCGAGGATATCAAGATCTGGCCTCGGCCTTTTAGCTGGAACCTCTAGCTAGCCGACTCACTATAGGGATAATCGCCCTGAGCAAAGACC,-0.366 ± 0.11 log2FC
14,CTCGAGGATATCAAGATCTGGCCTCGGCATTTTAATGGGAACCTCTAGCTAGCCGACTCACTATAGGGATAATCGCCCTGAGCAAAGACC,2.51 ± 0.077 log2FC
15,CTCGAGGATATCAAGATCTGGCCTCGGCTTTTTATTCGGAACCTCTAGCTAGCCGACTCACTATAGGGATAATCGCCCTGAGCAAAGACC,1.86 ± 0.0775 log2FC
16,CTCGAGGATATCAAGATCTGGCCTCGGCGTATTAAAAGGAACCTCTAGCTAGCCGACTCACTATAGGGATAATCGCCCTGAGCAAAGACC,2.14 ± 0.0726 log2FC
17,CTCGAGGATATCAAGATCTGGCCTCGGCAAAGTAAAAGGAACCTCTAGCTAGCCGACTCACTATAGGGATAATCGCCCTGAGCAAAGACC,0.197 ± 0.0829 log2FC
18,CTCGAGGATATCAAGATCTGGCCTCGGCCTCGTAAAAGGAACCTCTAGCTAGCCGACTCACTATAGGGATAATCGCCCTGAGCAAAGACC,3.09 ± 0.0876 log2FC
19,CTCGAGGATATCAAGATCTGGCCTCGGCTTTCTAAAAGGAACCTCTAGCTAGCCGACTCACTATAGGGATAATCGCCCTGAGCAAAGACC,-0.511 ± 0.118 log2FC
